HT1080 IDH1KD tx: kills HT-1080 cells with IDH1 knockdown. HT-1080 IDH1 knockdown viability, ATP luminescence, 48 h. Potency, µM (doses to about 46.1 µM), without a hit: at the top dose activity, negative = toxicity, hits mostly cytotoxic. 360,000 tested, 2% active. AID 686971;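 further: potency means the concentration at half of the fitted maximal effect; 0% = DMSO wells and -100% = cell-free medium wells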
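IDH1KD HT-1080 cells, 750/well, RPMI + 5% FBS; compound pinned after 2 h settling; 48 h, 37 °C; CellTiter-Glo luminescence; % activity normalised to DMSO and no-cell wells; curves fitted, classed by r2 and efficacy.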
TDP1 cell noCPT: qHTS for Inhibitors of human tyrosyl-DNA phosphodiesterase 1 (TDP1): qHTS in cells in absence of CPT | DT40 Tdp1-/- hTDP1 cells, no CPT, ATP luminescence, 48 h | Potency, µM (series often up to 46.2 µM), without a hit: at the highest dose activity change, negative = growth inhibition, most hits filed as inhibitors | 420,000 tested, 15% active; further: potency means the concentration at half of the fitted maximal effect; nearly all actives have a fitted effect of over 55% in size
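DT40 Tdp1-/-;hTDP1 cells, no CPT (DMSO vehicle only), 400 cells/well; compounds pin-transferred; ≥48 hr, 37 °C; CellTiter-Glo 30 min RT dark, luminescence read.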
ELG1 DNA repair: blocks ELG1-dependent DNA repair in HEK293T cells | HEK293T ELG1-luciferase reporter, luminescence, 16 h; DNA damage induced by 5-fluorouridine | Potency, µM (series often up to 46.1 µM), without a hit: top-dose activity change, negative = inhibition, usual class: inhibitors | 330,000 tested, 2.3% active | AID 504467; further: potency means the concentration at half of the fitted maximal effect; nearly all actives have a fitted effect of over 55% in size
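5-Fluorouridine DNA damage + compound/DMSO, 2,000 cells/well, 16 h, 37 °C/5% CO2. ONE-Glo, 30 min RT, luminescence. Readout = decrease in reporter signal.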
IL-1B inflam inh: inhibitors of inflammasome signaling (IL-1 beta secretion) | THP-1 LPS/ATP IL-1B secretion, AlphaLISA, 16 h; stronger effect = lower value | activity change, % at 57.5 µM | 360,000 tested, 4.7% active; in the data active means activity change below about -50%; inconclusive means mostly about -30% to -49%
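Secreted IL-1B measured by AlphaLISA bead assay after 16 h compound exposure of THP-1 cells; compounds (final up to 57.5 uM) added 1 h before LPS (250 ng/mL) and ATP (1.25 mM) stimulation; lower signal means less secretion.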
DT40 TDP1 CPT: growth inhibition of DT40 Tdp1-/-;hTDP1 cells with camptothecin (screen for TDP1 inhibitors) | chicken DT40 Tdp1-/-;hTDP1 cells + 20 nM CPT, ATP luminescence, 48 h | Potency, µM (highest dose often 46.2 µM), for the others: at the highest dose activity change, negative = growth inhibition, actives largely listed as inhibitors | 420,000 tested, 12% active | AID 686979; further: potency means the concentration at half of the fitted maximal effect; nearly all actives have a fitted effect of over 55% in size
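Chicken DT40 Tdp1-/- cells complemented with human TDP1, 400 cells/well, exposed to compounds plus 20 nM camptothecin for at least 48 h at 37 C; viability read as ATP content by CellTiter-Glo luminescence.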
HT1080-NT tox: kills 2HG-producing HT-1080-NT fibrosarcoma cells. 360,000 tested, 1.6% active. Potency, µM (series often up to 46.1 µM), for the others: at the top dose activity, negative = less viability, most hits filed as cytotoxic. HT-1080-NT fibrosarcoma viability, CellTiter-Glo ATP luminescence, 48 h. AID 686970;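 further: NT is the 2HG producing partner of a matched IDH1 knockdown line; potency means the concentration at half of the fitted maximal effect; 0% = DMSO-treated cells and -100% = media-only wells without cells; nearly all actives have a fitted effect of over 55% in size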
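Viability by CellTiter-Glo luminescence after 48 h compound exposure at 37C of HT-1080-NT cells (750/well, RPMI, 5% FBS). % activity scaled between DMSO wells and medium-only wells, then curve-fitted and categorized by curve class.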
* hit, by the source's call; i = inactive; ? = inconclusive; . = no result shown; ! = a repeat was not active; [ ] = remark or other dose. Sampled rows, rich in hits. Any-hit rate of the full collection: about 19%. Unless noted, the call rests on the fitted dose curve; in most records, active means well fitted curve in the direction sought with a large enough effect; inconclusive means small, poorly fitted or top-dose-only effect, or another doubt; inactive means no such curve, though single readings can be large; an effect the other way counts as inactive or inconclusive. Unless noted, on the % scale 0 is the no-effect control and ±100 the full control effect.

SMILES	HT1080 IDH1KD tx	TDP1 cell noCPT	ELG1 DNA repair	IL-1B inflam inh	DT40 TDP1 CPT	HT1080-NT tox
Cc1ccc(O)c(C(=O)CC(=O)c2ccc(C(C)(C)C)cc2)c1	-4%	4.6µM*	-9%	31	7.3µM*	-22%
O=C1C(Cl)=C(N2CCC(C(=O)O)CC2)C(=O)c2ccccc21	?	16µM*	-20%	0	15µM*	?
Cc1nn(Cc2ccc(Cl)cc2)c(C)c1NC(=O)c1cc(C(C)C)on1	-20%	15µM*	?	13	21µM*	?
CC(=O)c1cccc(N2C(=NC(=O)C3CC3)SC3CS(=O)(=O)CC32)c1 (stereo not drawn)	6%	6%	?	-5	3%	5%
Cc1cc(NC(=O)c2ccccc2F)n(-c2nc3ccccc3[nH]2)n1	-18%	?	16µM*	4	?	?
O=C1Nc2ccccc2N(O)N1c1ccc(S(=O)(=O)N2CCOCC2)cc1	7%	-24%	5%	15	-1%	12%
O=C(O)CCN1C(=O)/C(=C/c2cn(-c3ccccc3)nc2-c2cccs2)SC1=S	-16%	?	3%	16	4.6µM*	-7%
Cc1nnn(C23C[C@@H]4C[C@@H](CC(C(=O)N5CCN(c6ccccc6)CC5)(C4)C2)C3)n1	19%	13µM*	23µM*	-6	18µM*	3%
O=C(NCc1cccc(C(F)(F)F)c1)c1cccc2c1C(=O)c1ccc(N3CCC(Cc4ccccc4)CC3)cc1S2(=O)=O	11%	7.3µM*	?	-2	?	?
Nc1cc(=O)[nH]c(SCC(=O)Nc2cc(S(=O)(=O)N3CCCCC3)ccc2Cl)n1	3%	-7%	1%	18	-20%	-7%[9.24 µM]
COc1ccc(OC(=O)COc2cccc(C)c2)cc1	-27%	-7%	-6%	35	-9%	-28%
Cc1ccc(/C=N/n2c(-c3cccnc3)n[nH]c2=S)s1	15%	-20%	22%	-54*	0%	7%
Cc1ccc2nsnc2c1S(=O)(=O)NCCc1c(C)[nH]c2ccc(F)cc12	-8%	-21%	-12%	-2	-25%	-15%
COc1ccc(OC)c(NC(=O)N2CCCc3ccccc32)c1	6%	?	-10%	-20	?	13%
COc1ccc(NC(=O)N2CCCC3(CCN(C(=O)c4cccn4C)CC3)C2)cc1	.	-2%	.	.	?	.
COc1ccc(Oc2nc3c(c(=O)n(C)c(=O)n3C)n2Cc2ccccc2Cl)cc1	.	13µM*	.	.	?	.
Cc1cc(Cl)ccc1NC(=O)c1cccc(NC(=O)N2CCSc3ncccc32)c1	.	16µM*	.	.	?	.
CC(C)N(C(=O)Cn1cc(S(=O)(=O)CC(=O)NCc2ccc(F)cc2)c2ccccc21)C(C)C	-5%	-24%	7%	i	?	-3%
Nc1ccn([C@@H]2O[C@H](CNCc3cc(Br)ccc3OCc3ccccc3)[C@@H](O)[C@H]2O)c(=O)n1	0%	-5%	.	-30	-2%	5%
OCc1nc2ccccc2n1CC(O)Cn1ccc2ccccc21 (stereo not drawn)	-8%[9.24 µM]	13µM*	-28%	-5	16µM*	-20%
CSc1nc(N2CCCC2)c2c(c1C#N)CC(C)(C)OC2	4%	-14%	?	9	-12%	-5%
CN(CC(=O)Nc1cc(C(F)(F)F)ccc1-n1cncn1)Cc1ccccc1N1CCOCC1	-17%	?	.	?	?	-2%
COc1cc(OC)c(N(C)C(=O)Nc2cn(CC(C)C)c(=O)c3ccccc23)cc1Cl	.	23µM*	.	.	21µM*	.
CN1CCN(C2=Nc3c(Cl)cc(Cl)c4cccc2c34)CC1	-6%	21µM*	1%	-53*	?	-10%
O=C(Cc1nc2ccccc2[nH]1)c1ccc(Cl)cc1	-7%	?	?	-99*	?	-19%
SMILES	HT1080 IDH1KD tx	TDP1 cell noCPT	ELG1 DNA repair	IL-1B inflam inh	DT40 TDP1 CPT	HT1080-NT tox
COc1cccc(Nc2ncc3nc(-c4cn(C)c5ccccc45)c(=O)n(CCC#N)c3n2)c1	.	-12%	.	.	-34%	.
Cc1cc(Cl)c(C(=O)Nc2cccc(C(F)(F)F)c2)c(C)n1	-12%	-28%	?	-54*	-28%	-16%
Cc1ccc(-n2c(=O)c3oc4ccccc4c3n(CC(=O)Nc3ccccc3)c2=O)cc1C	.	-4%	.	.	-16%	.
CC(=O)/C(=C\c1ccccc1)CC(=O)O	.	5%	.	.	1%	.
COc1ccc([C@H]2CN(CCc3ccccc3)C(=O)[C@@H]2CC(=O)Nc2ccccc2)cc1	-4%	?	.	-25	?	-8%
Cc1c(C(=O)Nc2cnccn2)oc2ccccc12	?	?	?	32	12µM*	-29%
O=C(NCc1cccnc1)c1csc([C@@H]2C[C@H](O)[C@@H](CO)O2)n1	15%	?	.	102	-27%	18%
C=CC(COCc1ccccc1)N([C@@H](Cc1ccccc1)C(=O)OC)S(=O)(=O)c1ccccc1Br (stereo partly drawn)	-9%	23µM*	10%	12	?	-5%
CCn1c(=O)cc(SCC(=O)Nc2cccc(SC)c2)c2ccccc21	-14%	?	?	-9	-25%	-12%
COc1cccc(N2C(N)=NC(N)=NC2(C)C)c1	2.3µM*	1µM*	7%	11	5.2µM*	6.5µM*
N#CC(=C1C=C(Br)C(=NO)C=C1Cl)c1ccc(Cl)cc1	-19%	2.6µM*	.	?	4.6µM*	-20%
c1ccn(-c2ccc(-c3ccn[nH]3)cc2)c1	0%	4%	?	4	2%	5%
COc1cc2c(cc1OC)C(c1cccs1)NCC2 (stereo not drawn)	1%	?	15%	11	-7%	-9%
CC(C)NC(=O)c1sc2nc3c(c(-c4cccs4)c2c1N)CN(C)CC3	3%	?	-1%	-9	-17%	2%
Cc1ccc(C2C3=C(CC(C)(C)CC3=O)N=C3c4ccccc4C(=O)C32)cc1 (stereo not drawn)	?	18µM*	?	-53*	?	-26%
CCc1ccc(NC(=O)CC2C(=O)N(c3ccccc3)C(=O)N2C(C)C)cc1 (stereo not drawn)	.	-1%	.	.	-9%	.
Cc1cc(C)c2c(C)ccnc2c1	.	-9%	.	.	-6%	.
CCN(CCCc1ccccc1)CCCc1ccccc1	?	23µM*!	-20%	-18	10µM*!	?
CCOC(=O)c1cnn(-c2ccc([N+](=O)[O-])cc2)c1N	1%	-13%	?	?	-19%	1%
CC1CN(S(=O)(=O)c2ccc(C(=O)N(CCCN(C)C)c3nc4c(Cl)cccc4s3)cc2)CC(C)O1 (stereo not drawn)	-9%	2%	-1%	-54*	-29%	-6%
